From PubChem BioAssay (NCI)
The panel holds about 83,000 compounds, 20% with a hit somewhere; the sample as a whole holds those more often.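 The test compound was applied at a single concentration to cells in 96-well plates for 48 hours, and percent growth was recorded.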 The source made the active and inactive calls. Rule for the calls: active = growth percent below 10; inactive = the rest.

Key:
Assay in all cases: NCI-60 one-dose screen, 48 h (100 = growth as untreated, 0 = no growth, -100 = all killed)
Conditions in all cases: 10 µM unless noted
[1] = test system: SR leukemia
[2] = test system: RPMI-8226 leukemia
[3] = test system: OVCAR-8 ovarian
[4] = test system: OVCAR-5 ovarian
[5] = test system: OVCAR-4 ovarian
[6] = test system: SK-OV-3 ovarian
[7] = test system: IGROV1 ovarian
[8] = test system: OVCAR-3 ovarian
[9] = test system: HS 578T breast
[10] = test system: NCI/ADR-RES ovarian

Measured: growth

COc1ccc(-c2nc3sccn3c2-c2ccnc(NCCCNS(=O)(=O)c3ccc(F)cc3)n2)cc1
inactive: [1] 14.8% | [4] 77% | [5] 17.1% | [6] 39.5% | [7] 16.3% | [8] 20.9% | [9] 32.5%
active: [2] 5.74% | [3] 6.98% | [10] -5.58%

Cc1nc(Nc2cccnc2)sc1C(=O)/C=C/c1ccc(Cl)cc1
active: [1] 6.11% | [2] -4.94% | [8] 7.38%
inactive: [3] 14.9% | [4] 37.3% | [5] 82.4% | [6] 81.3% | [7] 14.9% | [9] 98.9% | [10] 35.4%

CC(=O)Nc1ccc2c(c1)/C(=C\C=C/c1ccc([N+](C)(C)C)cc1)c1ccccc1-2
inactive: [1] 90% | [2] 73.6% | [3] 57.4% | [4] 53.9% | [5] 28.1% | [6] 70.2% | [7] 67.1% | [8] 78% | [9] 25.3% | [10] 101%

C=C1C(=O)O[C@H]2[C@H]1CC/C(Cn1cc(-c3ccc(N)cc3)nn1)=C\CC[C@@]1(C)O[C@@H]21
inactive: [4] 38.4% | [5] 13.6% | [6] 83.8% | [7] 18.4% | [9] 62.4% | [10] 69.8%
active: [1] 7.69% | [2] -8.22% | [3] -5.97% | [8] -30.7%

COc1cccc(-c2nc3sccn3c2-c2ccnc(NCCCNS(=O)(=O)c3ccccc3)n2)c1
inactive: [1] 50.7% | [2] 28% | [3] 29.6% | [4] 128% | [5] 55.7% | [6] 73% | [7] 55.3% | [8] 48.2% | [9] 103% | [10] 23.1%

CC1(C)OC2COC3(C(=O)O)OC(C)(C)OC3C2O1 (centres undefined)
inactive: [1] 121% | [2] 109% | [3] 108% | [4] 90.1% | [5] 116% | [6] 103% | [7] 109% | [8] 108% | [9] 101% | [10] 101%

O=C1CCC/C=C\C[C@H]2C=CC(=O)/C2=C/C[C@H](C/C=C\CC(F)(F)F)O1
inactive: [3] 10.4% | [5] 20.6% | [9] 23.2%
active: [1] 4.02% | [2] -4.51% | [4] -6.91% | [6] -7.52% | [7] -25.8% | [8] -69.7% | [10] 8.83%

Oc1ccc(N=Cc2ccccc2)cc1
active: [8] 7.09%
inactive: [1] 30.9% | [2] 55.4% | [3] 86.8% | [4] 104% | [5] 79.7% | [6] 119% | [7] 97.1% | [9] 103% | [10] 101%

O=C1N=C(c2c(-c3[nH]c(=O)c4ccc(Br)cc4c3O)c(O)c3ccccc3c2O)C(=O)c2cc(Br)ccc21
inactive: [1] 20.8% | [4] 10.4%
active: [2] 6.4% | [3] -23.5% | [5] -59.7% | [6] -32.6% | [7] -55.9% | [8] -81.5% | [9] -21.9% | [10] -28.9%

CCCC(C(=O)OCC)C(C)OC(=O)OCC (centres undefined)
inactive: [1] 87.6% | [2] 101% | [3] 96.4% | [4] 108% | [5] 108% | [6] 95.5% | [7] 115% | [8] 103% | [10] 105%

CCCCCCCCCN1C(=O)/C(=c2\sc3n(c2=O)C2C(NN=3)N(CC)C(=O)N2CC)c2ccccc21 (centres undefined)
inactive: [2] 80.4% | [3] 36.7% | [4] 80.8% | [5] 13.2% | [6] 93.7% | [7] 54.1% | [8] 21.1% | [9] 26.7% | [10] 46.9%
active: [1] 5.57%

CC(C)C[C@H](NC(=O)Cn1ccc(NCc2ccccc2)cc1=O)B(O)O
active: [1] 5.45% | [2] -13.9% | [8] -54.5% | [9] 8.69%
inactive: [3] 51.3% | [4] 38.9% | [5] 48.2% | [6] 56.5% | [7] 41.1% | [10] 80.7%
